# Screening results (PubChem BioAssay)
# Most compounds without a hit are left out; they make up all but 3.5% or so of the library.
# ATG4B inh: inhibitors of human ATG4B cysteine protease; inhibition, % at 8.33 µM; ATG4B cleavage of LC3-PLA2, NBD-HPC fluorescence, 1 h; 0.51% of 340,000 active; in the data active = inhibition above about 40%
# M1 PAM: human CHRM1 positive allosteric modulation | P11229 | CHO-K1 hM1, Fluo-8 calcium fluorescence, ACh EC20; 0% = ACh EC20, 100% = maximal ACh | activation, % at 3 µM | 0.088% of 360,000 active | AID 588819; in the data active = activation above about 19%, passing the limit was not always enough
# Target sequence (P11229 whole entry, looked up): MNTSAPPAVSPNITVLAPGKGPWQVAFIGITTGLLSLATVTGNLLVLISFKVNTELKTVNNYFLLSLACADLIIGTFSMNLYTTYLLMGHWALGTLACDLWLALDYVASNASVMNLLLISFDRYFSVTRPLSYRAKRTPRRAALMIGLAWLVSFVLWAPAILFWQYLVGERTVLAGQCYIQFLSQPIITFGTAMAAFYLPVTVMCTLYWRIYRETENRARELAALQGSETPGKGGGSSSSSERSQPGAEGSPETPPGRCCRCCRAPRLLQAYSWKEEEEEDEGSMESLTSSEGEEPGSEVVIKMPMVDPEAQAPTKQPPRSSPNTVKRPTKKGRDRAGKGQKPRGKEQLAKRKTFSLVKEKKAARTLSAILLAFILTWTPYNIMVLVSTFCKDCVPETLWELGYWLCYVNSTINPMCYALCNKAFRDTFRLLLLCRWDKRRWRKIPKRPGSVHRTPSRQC
# CHRM1 antagonist: antagonists of human M1 muscarinic receptor. CHO-K1 hM1, Fluo-8 calcium fluorescence, ACh EC80 antagonist. AID 588852. P11229. 1.3% of 360,000 active. inhibition, % at 3 µM;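 active = percent inhibition above its own plate's cutoff, namely the mean of that plate's compound wells plus 3 SD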;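 also: peak over basal fluorescence ratio during 140 s after agonist addition; 0% = ACh EC80 plus DMSO and 100% = DMSO alone without agonist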
# SKN-1 inh: blocks SKN-1 activity in C. elegans | C. elegans VP596 Pgst-4::GFP/RFP ratio, acrylamide-induced, 24 h | inhibition, % at 21.8 µM | 0.49% of 360,000 active;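 active = interference check ratio from 0.5 to 1.5 plus GFP to RFP signal ratio inhibition reaching or exceeding a fixed threshold, cut at about 30% in these data, passing the limit was not always enough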
# CHRM1 agonist: human M1 muscarinic receptor agonism; 0.33% of 360,000 active; CHO-K1 hM1, Fluo-8 calcium fluorescence, agonist mode; 0% DMSO, 100% acetylcholine EC100; activation, % at 3 µM;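 active = activation above the run's mean compound activation plus 3 SD, cut at about 16% in these data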;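 also: peak over basal fluorescence ratio within a 140 s kinetic read after compound addition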
# Myeloid diff 2: promotes myeloid progenitor differentiation; 1% of 360,000 active; calls only at 10 µM; ER-HoxA9 myeloid progenitors, lysozyme-GFP differentiation, flow cytometry; AID 624256;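 active = normalized GFP-positive differentiation at or above the plate's own cutoff, the solvent-only control mean plus 3 SD; inconclusive = no clear call, values can overlap the other calls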;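 also: cells exposed to compound for four days before flow analysis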
# * hit, by the source's call; i = inactive; ? = inconclusive; . = not tested or not shown; + = active, no number.
SMILES,ATG4B inh,M1 PAM,CHRM1 antagonist,SKN-1 inh,CHRM1 agonist,Myeloid diff 2
c1ccc(-c2cc3nccc(-c4ccccn4)n3n2)cc1,-11.1,4.6,-3.1,39.3*,-9.2,i
COc1ccc(OC)c(C(=O)c2coc3ccc(OCC(=O)O)cc23)c1,-0.4,6.9,-7.2,1.6,-1.6,i
CC1CN(C(=O)COC(=O)/C=C/c2ccccc2)CC(C)O1 (stereo not drawn),.,-13.7,28.8*,17.8,-0.8,i
O=C(Nc1ccc(Cl)cc1Cl)c1ccc(Br)o1,1.6,20.5,-30.4,35.8*,0.4,i
Cc1cccc(N2C(=O)c3cccc4c(N(C)CCO)ccc(c34)C2=O)c1,-14.0,-14.4,10.7,-10.2,22.8*,i
CCOC(=O)c1c(N)sc2c1CCSC2,-4.1,-0.9,-5.0,37.1*,-4.8,i
CC1(CN2CCCC2)CCC(NC(=O)C(c2ccccc2)c2ccccc2)C(C)(C)O1 (stereo not drawn),.,-16.2,8.0,7.3,-6.9,i
CCc1nc2c(OCc3cc(Cl)cc(Cl)c3)cccn2c1N(C)C(=O)Nc1ccccc1OC,.,-4.6,10.7,6.3,-4.7,i
COc1cccc(-c2noc(-c3cccs3)n2)c1,-2.5,6.3,-8.1,91.3*,-2.7,i
CC(C)CC(=O)N(c1nnc(-c2cccnc2)s1)C1CCCC1,-3.4,5.8,-19.4,24.1,-4.8,i
O=C(Nc1ccc(S(=O)(=O)N2CCCC2)cc1)c1ccc(CN2CCc3ccccc3C2)cc1,-6.2,-25.2,39.3*,17.6,-7.6,i
CCN1C(c2ccccc2)=C(c2ccccc2)S/C1=C\C=C1/SC(=S)N(C)C1=O,0.0,-6.4,7.9,49.6*,-8.2,.
COc1ccccc1OCCNC(=O)c1ccc(S(=O)(=O)N(C)C)cc1,-13.6,16.3,-35.4,-8.5,-0.3,i
Cc1[nH]c2ccccc2c1/C=C/C(=O)c1ccncc1,-4.3,3.1,-0.8,-0.5,-0.8,+
CC1=CCC(C(=O)O)C(C(=O)Nc2nc3ccc(S(C)(=O)=O)cc3s2)C1 (stereo not drawn),2.2,10.9,-1.5,-27.1,-2.9,+
COc1cccc2cc(-c3nc4ccccc4o3)c(=O)oc12,-11.9,15.9,-8.5,-11.1,-11.3,+
O=C(N/N=C/C1=C(N2CCOCC2)C(=C\c2ccccc2)/CC1)Nc1ccccc1,5.0,-1.2,-0.3,8.7,-0.7,i
COC(=O)C(Cc1ccc(OC(=O)c2ccc(Cl)cc2)cc1)N1Cc2ccccc2C1=O (stereo not drawn),26.9,-14.8,20.9*,-12.6,3.2,i
Cn1nnnc1SCC(=O)N1c2ccccc2Sc2ccc(Cl)cc21,-14.1,-20.0,29.7*,-15.2,-6.0,i
O=C(CC1C(=O)NCCN1Cc1ccccc1C(F)(F)F)NCCn1cccn1 (stereo not drawn),-7.4,11.5,-11.5,4.3,-5.3,i
COC(=O)[C@@]12C[C@@H](CC(=O)NCc3cccs3)C(=O)N(Cc3cccc4ccccc34)C1=CCC(C)(C)C2,.,.,.,4.7,.,i
Cc1c(NC(=O)c2cc(-c3ccccc3)nc3ccccc23)c(=O)n(-c2ccccc2)n1C,3.5,-11.8,23.3,-4.2,1.9,i
COc1ccc(C)cc1S(=O)(=O)N(CC(=O)N1CCOCC1)Cc1ccccc1,10.3,3.9,-7.1,-9.3,-5.1,i
O=C(CN1C2CCCC1CC(NC(=O)C1CCCCC1)C2)Nc1ccccc1C(F)(F)F (stereo not drawn),3.2,0.1,-4.2,3.2,-7.9,+
Cc1cc(/C=C2/SC(=S)N(c3cccc(C(F)(F)F)c3)C2=O)c(C)n1-c1cccnc1,-15.9,-20.9,43.4*,1.8,5.6,+
CC(=O)O/N=C1\C(=O)N(Cc2ccc(C)cc2)c2ccccc21,1.1,10.3,-6.2,7.4,24.2*,.
O=C(OCC(O)COC(=O)c1cccnc1)c1cccnc1,4.8,6.1,-0.4,-2.5,-2.0,+
